The molecules below were run against MAP kinase-activated protein kinase 2 (Homo sapiens) (UniProt P49137). Settings: at 0.1 µM.
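Also: figures are mean inhibition values.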

MAP kinase-activated protein kinase 2 (Homo sapiens), sequence (P49137 whole entry, looked up): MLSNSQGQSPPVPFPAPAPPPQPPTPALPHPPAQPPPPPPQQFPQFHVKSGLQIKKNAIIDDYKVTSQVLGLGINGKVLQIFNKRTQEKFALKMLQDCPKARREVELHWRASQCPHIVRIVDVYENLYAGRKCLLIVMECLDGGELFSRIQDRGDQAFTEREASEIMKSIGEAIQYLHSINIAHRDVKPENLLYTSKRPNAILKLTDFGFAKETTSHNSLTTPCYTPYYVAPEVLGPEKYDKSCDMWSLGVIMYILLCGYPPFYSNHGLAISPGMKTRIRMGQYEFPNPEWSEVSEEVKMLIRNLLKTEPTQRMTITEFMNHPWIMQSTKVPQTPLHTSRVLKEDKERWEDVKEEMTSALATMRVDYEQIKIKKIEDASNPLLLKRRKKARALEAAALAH

Q: `O=C(Nc1n[nH]c2cc(-c3ccccc3)ccc12)C1CC1` was tested. Which inhibition did it give?
A: 3.04%

Q: With `Cc1ccc(C(=O)NC2CCC2)cc1-c1ccc(C(=O)NCC2CC2)cc1` as the molecule, how does the inhibition read?
A: 1.17%

Q: For `O=C(Nc1n[nH]c2cc(-c3cc(F)ccc3F)ccc12)C1CC1`, which inhibition is on record?
A: 1.65%

Q: How did the inhibition turn out when `CNC(=O)c1cncc(/C=C/c2c(C)cccc2C)c1` was run?
A: 0.41%

Q: For `O=C(Nc1n[nH]c2nc(-c3ccc(O)cc3)c(Br)cc12)C1CC1`, which inhibition is on record?
A: 2.43%

Q: With `NS(=O)(=O)c1ccc(N/N=C2\C(=O)Nc3ccc(-c4cnco4)cc32)cc1` as the molecule, how does the inhibition read?
A: -0.59%

Q: For `Fc1ccc(-c2ncn(CCCN3CCOCC3)c2-c2ccncc2)cc1`, which inhibition is on record?
A: -0.27%

Q: For `C[C@@H](Oc1cc(-n2cnc3ccc(OCC4CCN(C)CC4)cc32)sc1C(N)=O)c1ccccc1Cl`, which inhibition is on record?
A: 2.09%

Q: For `CCc1ccc(Oc2nccc(-c3c(-c4ccc(F)cc4)ncn3C3CCNCC3)n2)cc1`, which inhibition is on record?
A: 1.96%

Q: With `COc1cccc(/C=N/Nc2ncnc3c2cnn3-c2cccc(OC)c2)c1` as the molecule, how does the inhibition read?
A: 2.15%

Q: `COc1ccc2cc(-c3c(-c4ccncc4)nc(-c4ccc(S(C)(=O)=O)cc4C)n3C)ccc2c1` was tested. Which inhibition did it give?
A: -0.32%

Q: For `CS(=O)(=O)CCNCc1ccc(-c2ccc3ncnc(Nc4ccc(OCc5ccccc5)c(Br)c4)c3c2)o1`, which inhibition is on record?
A: 1.3%

Q: Which inhibition does the source give for `Fc1ccc(-c2ncn(C3CCNCC3)c2-c2ccnc(Oc3ccc(Oc4ccccc4)cc3)n2)cc1` here?
A: 5.15%

Q: How did the inhibition turn out when `O=C1Nc2ccc(I)cc2C1=Cc1cc(Br)c(O)c(Br)c1` was run?
A: 1.65%

Q: Which inhibition does the source give for `COc1cc(Nc2ncc3c(C)nc(-c4cccc(Oc5ccccc5)c4)n3n2)cc(OC)c1OC` here?
A: 3.12%

Q: With `CN1CCN(CCCNc2nc3ccc(Oc4ccc(NC(=O)Nc5cc(C(F)(F)F)ccc5F)cc4)cc3[nH]2)CC1` as the molecule, how does the inhibition read?
A: -0.45%

Q: How did the inhibition turn out when `COc1cc(Nc2ncc(-c3ccccc3)o2)cc(OC)c1OC` was run?
A: -1.14%

Q: Which inhibition does the source give for `COc1ccc(C2=C(N3CCc4ccccc43)C(=O)NC2=O)cc1` here?
A: 2.76%

Q: Which inhibition does the source give for `Cc1ccc(C(=O)NC(C)C)cc1-c1ccc(C(=O)NCC2CC2)cc1` here?
A: -1.44%

Q: `NC(=O)c1cc(-c2ccc(F)cc2)cc(-c2ccncc2)c1N` was tested. Which inhibition did it give?
A: 2.21%

Q: With `Clc1ccc(CNc2nccc(-c3cnn4ncccc34)n2)cc1` as the molecule, how does the inhibition read?
A: 3.88%

Q: Which inhibition does the source give for `O=C1Nc2ccccc2/C1=C/Nc1ccc(-n2cncn2)cc1` here?
A: 2.96%

Q: How did the inhibition turn out when `Fc1ccc(-c2ncn(C3CCNCC3)c2-c2ccnc(Oc3ccc(F)c(F)c3)n2)cc1` was run?
A: 1.11%

Q: For `CN(c1ccc(NC(=O)Nc2c(Cl)cccc2Cl)cc1)c1ccnc(Nc2cccc(CS(C)(=O)=O)c2)n1`, which inhibition is on record?
A: 0.46%

Q: With `NC(=O)Cc1ccccc1Oc1nccc(-c2c(-c3ccc(F)cc3)ncn2C2CCNCC2)n1` as the molecule, how does the inhibition read?
A: 0.74%

Q: With `CN(C)CCOc1ccc(-c2cc(-c3ccc4c(c3)CCC4=NO)c(-c3ccncc3)o2)cc1` as the molecule, how does the inhibition read?
A: -1.35%

Q: How did the inhibition turn out when `CN(C)c1ccc2c(c1)/C(=C/Nc1ccc(S(N)(=O)=O)cc1)C(=O)N2` was run?
A: 0.97%

Q: With `COc1cc(C)c(N(C)C(=O)CN(C)C)cc1Nc1nc(Nc2cccc(F)c2C(N)=O)c2cc[nH]c2n1` as the molecule, how does the inhibition read?
A: -0.22%

Q: With `O=C(NCC1CC1)c1ccc(-c2cccc(C(=O)NC3CC3)c2)cc1` as the molecule, how does the inhibition read?
A: 0.95%

Q: With `COc1cc(N2CCN(C(C)C)CC2)ccc1Nc1nc(Nc2ccc(F)cc2C(=O)NC[C@@H](O)CO)c2cc[nH]c2n1` as the molecule, how does the inhibition read?
A: 1.77%

Q: With `NC(=O)c1ccc(Oc2nccc(-c3c(-c4ccc(F)cc4)ncn3C3CCNCC3)n2)cc1` as the molecule, how does the inhibition read?
A: 0.01%

Q: Which inhibition does the source give for `COc1cc2ncn(-c3cc(OCCc4ccccc4)c(C(N)=O)s3)c2cc1OC` here?
A: 0.61%

Q: `CCc1cccc(CC)c1/C=C/c1cncc(C(=O)NC)c1` was tested. Which inhibition did it give?
A: 0.82%

Q: Which inhibition does the source give for `COc1ccc2cc(-c3c(-c4ccncc4)nc(-c4ccc([S+](C)[O-])cc4C)n3C)ccc2c1` (centres undefined) here?
A: -3.43%

From ChEMBL document CHEMBL1961873, “Compounds: GSK PKIS; Assays: Nanosyn kinase panel” (2012)
